The results in this text go back to PubChem BioAssay.

A short description of test [1]: antimalarial activity against Dd2 strain (AID 2302;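 active means growth inhibition above 50% at the single 2 µM test dose, taken to imply half-maximal potency below 2 µM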;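 further: 0% = DMSO untreated growth and 100% = chloroquine plus artemisinin killed control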). The note with it: P. falciparum Dd2 in RBCs, LDH growth readout, 72 h; at 2 µM; hits give high values.
Test [2] in a line: HepG2 cytotoxicity, primary screen, cytotoxicity control for P. falciparum antimalarial project, cell-based, ATP luminescence (AID 2303;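 active means inhibition above 50%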;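 further: 0% = DMSO wells and 100% = digitonin-killed cells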). The note with it: HepG2 viability, 24-48 h, at 10 µM, hits give high values.
The target of test [3] is L-lactate dehydrogenase (Plasmodium falciparum (isolate CDC / Honduras)) (UniProt Q27743). Briefly: PfLDH activity inhibition – cell lysate, 3D7 strain, counter-screen for P. falciparum growth inhibition project (AID 2304).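 Further: 0% = vehicle and 100% = reference inhibitor.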 The settings on record: P. falciparum 3D7 crude extract, LDH APAD/NBT absorbance; at 2 µM; hits give high values. A general note: Counterscreens check selectivity or assay interference.
Sequence of L-lactate dehydrogenase (Plasmodium falciparum (isolate CDC / Honduras)) (Q27743 whole entry, looked up): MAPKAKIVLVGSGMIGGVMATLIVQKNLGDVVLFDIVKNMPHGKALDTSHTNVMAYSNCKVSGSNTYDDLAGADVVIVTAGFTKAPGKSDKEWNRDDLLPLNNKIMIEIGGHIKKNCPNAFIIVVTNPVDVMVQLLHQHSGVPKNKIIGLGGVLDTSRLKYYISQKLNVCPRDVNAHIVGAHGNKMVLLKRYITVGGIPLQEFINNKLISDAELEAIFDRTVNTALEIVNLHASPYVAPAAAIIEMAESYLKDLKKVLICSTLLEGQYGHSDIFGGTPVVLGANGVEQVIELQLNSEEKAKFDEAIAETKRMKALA

The nature of test [4]: inhibition of 3D7 malaria parasite growth – strain 3D7 (AID 2306).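 Further: 0% = DMSO wells and 100% = chloroquine plus artemisinin control wells.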 The settings on record: P. falciparum 3D7 erythrocytic growth, LDH absorbance, 72 h; at 2 µM; hits give high values.
Test [5] deals with Calcium-dependent protein kinase 1 (Plasmodium falciparum (isolate 3D7)) (UniProt P62344). Put plainly: PfCDPK1 kinase inhibitors, biochemical, TCAMS library (AID 1159585; cut-off not given, nearly all actives have IC50 up to about 0.98 µM;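 further: inhibitors leave more ATP so luminescence rises with inhibition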). The settings on record: recombinant PfCDPK1, Kinase-Glo ATP depletion luminescence. In general terms: In Kinase-Glo more light means more ATP remaining.
Sequence of Calcium-dependent protein kinase 1 (Plasmodium falciparum (isolate 3D7)) (P62344 whole entry, looked up): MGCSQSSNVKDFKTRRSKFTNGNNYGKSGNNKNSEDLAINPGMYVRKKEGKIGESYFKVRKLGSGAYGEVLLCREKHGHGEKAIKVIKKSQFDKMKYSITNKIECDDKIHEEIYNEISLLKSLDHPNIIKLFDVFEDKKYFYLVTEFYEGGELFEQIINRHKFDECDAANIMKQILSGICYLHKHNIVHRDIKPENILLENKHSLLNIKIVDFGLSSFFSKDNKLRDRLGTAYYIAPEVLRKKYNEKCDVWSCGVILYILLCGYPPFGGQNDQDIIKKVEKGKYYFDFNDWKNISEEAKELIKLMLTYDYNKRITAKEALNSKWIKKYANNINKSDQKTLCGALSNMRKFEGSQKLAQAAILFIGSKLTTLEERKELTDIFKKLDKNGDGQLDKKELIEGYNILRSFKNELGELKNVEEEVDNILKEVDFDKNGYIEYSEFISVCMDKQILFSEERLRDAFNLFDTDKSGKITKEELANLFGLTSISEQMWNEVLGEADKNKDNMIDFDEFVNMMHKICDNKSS
The target in test [6] is Plasmodium falciparum protein kinase 6 (PK6, PF3D7_1337100) (UniProt Q8IDW1). Put plainly: PfPK6 kinase inhibitors, biochemical, TCAMS library (AID 1159586). The settings on record: recombinant PfPK6, Kinase-Glo ATP depletion luminescence.
Sequence of Plasmodium falciparum protein kinase 6 (PK6, PF3D7_1337100) (Q8IDW1 1-305): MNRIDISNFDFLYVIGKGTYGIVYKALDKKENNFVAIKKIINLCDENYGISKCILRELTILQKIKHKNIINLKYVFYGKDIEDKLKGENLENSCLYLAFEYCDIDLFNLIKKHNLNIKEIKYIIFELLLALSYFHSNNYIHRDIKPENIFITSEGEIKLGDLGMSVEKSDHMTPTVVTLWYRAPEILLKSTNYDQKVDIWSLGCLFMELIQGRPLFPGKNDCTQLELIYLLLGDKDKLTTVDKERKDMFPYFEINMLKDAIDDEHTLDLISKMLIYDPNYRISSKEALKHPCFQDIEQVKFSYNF
The target in test [7] is Protein kinase 7 (PK7), Plasmodium falciparum 3D7 (PF3D7_0213400) (UniProt Q7YTF7). Briefly: inhibition of Plasmodium PK7 catalytic activity – biochemical, TCAMS antimalarial set, Kinase-Glo luminescence (AID 1159587). The note with it: recombinant PfPK7, Kinase-Glo ATP depletion luminescence.
Sequence of Protein kinase 7 (PK7), Plasmodium falciparum 3D7 (PF3D7_0213400) (Q7YTF7 1-343): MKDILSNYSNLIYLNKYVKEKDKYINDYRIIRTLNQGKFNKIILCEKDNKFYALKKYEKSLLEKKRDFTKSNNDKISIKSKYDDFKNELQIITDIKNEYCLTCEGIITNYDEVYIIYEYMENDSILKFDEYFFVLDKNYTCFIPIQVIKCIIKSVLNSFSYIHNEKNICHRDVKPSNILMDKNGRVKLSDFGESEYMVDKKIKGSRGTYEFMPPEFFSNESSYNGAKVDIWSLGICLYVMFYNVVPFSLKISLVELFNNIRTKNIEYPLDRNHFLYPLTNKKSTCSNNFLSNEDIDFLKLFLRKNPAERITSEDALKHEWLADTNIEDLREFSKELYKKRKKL
Test [8] has as its target Calcium-dependent protein kinase 4 (Plasmodium falciparum (isolate 3D7)) (UniProt Q8IBS5). Put plainly: PfCDPK4 kinase inhibitors, biochemical, TCAMS library (AID 1159588; cut-off not given, nearly all actives have IC50 up to about 0.91 µM). The note with it: recombinant PfCDPK4, Kinase-Glo ATP depletion luminescence.

By inhibition is commonly meant the change of the read-out against control, counted positive when it falls.

Unmarked numbers belong to inactive results. For some of these results: Results with a measured potency or affinity are listed apart. Activity calls are given as the source filed them. Unless noted, how the calls were made is not given here.

Sequence of Calcium-dependent protein kinase 4 (Plasmodium falciparum (isolate 3D7)) (Q8IBS5 whole entry, looked up): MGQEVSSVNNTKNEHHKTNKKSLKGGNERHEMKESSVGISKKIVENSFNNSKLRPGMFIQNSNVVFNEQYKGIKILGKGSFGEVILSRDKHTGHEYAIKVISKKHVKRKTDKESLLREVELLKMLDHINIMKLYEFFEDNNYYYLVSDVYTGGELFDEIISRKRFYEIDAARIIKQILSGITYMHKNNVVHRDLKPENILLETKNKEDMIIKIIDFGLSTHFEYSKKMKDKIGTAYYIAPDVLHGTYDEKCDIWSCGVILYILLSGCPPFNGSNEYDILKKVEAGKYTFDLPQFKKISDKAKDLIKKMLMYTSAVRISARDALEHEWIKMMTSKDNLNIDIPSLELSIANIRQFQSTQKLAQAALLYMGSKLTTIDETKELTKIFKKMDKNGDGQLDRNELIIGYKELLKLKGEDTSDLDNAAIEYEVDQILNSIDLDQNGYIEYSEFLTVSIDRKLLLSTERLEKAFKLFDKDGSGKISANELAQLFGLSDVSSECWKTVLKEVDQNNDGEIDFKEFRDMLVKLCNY

Consider `Cc1cc(=O)[nH]c2cc(Nc3ccnc(Nc4cccc(C(N)=O)c4)n3)ccc12`, for which the figures for the growth inhibition in test [1] and in test [4] were 98% (active) and 99% (active), respectively. Further, the results for the inhibition in test [2] and in test [3] were 27% and -4%, respectively. The result in test [5], in test [6], in test [7] and in test [8] was inactive.

With `O=C(COC(=O)c1cccc(S(=O)(=O)N2CCc3ccccc32)c1)NNC(=O)c1cccs1`, the growth inhibition was 4% in test [1] and 96% (active) in test [4]. The results for the inhibition in test [2] and in test [3] were 4% and 3%, respectively. In addition, the result in test [5], in test [6], in test [7] and in test [8] was inactive.

Take `COc1ccccc1CCNc1nc(C)cc(N[C@@H](Cc2ccccc2)C(=O)NCCOc2ccccc2)n1`: the growth inhibition in test [1] is 76% (active); in test [4] it was 101% (active). Further, the inhibition in test [2] was 20%; in test [3] it was 4%. In addition, the result in test [5], in test [6], in test [7] and in test [8] was inactive.

As for `CC(C)c1ccc(OCCCON2C(N)=NC(N)=NC2(C)C)cc1`, the growth inhibition in test [1] is 97% (active); in test [4] it was 93% (active). Further, the results for the inhibition in test [2] and in test [3] were 69% (active) and 0%, respectively. The outcome in test [5], in test [6], in test [7] and in test [8] was inactive.

Regarding `N#Cc1cccc(Nc2ncc3c(-c4cccc(NC(=O)Cc5cccc(Cl)c5)c4)c[nH]c3n2)c1`, the growth inhibition in test [1] is 95% (active); in test [4] it was 101% (active). Further, the inhibition in test [2] was -1%; in test [3], -2%. Further, the result in test [5], in test [6], in test [7] and in test [8] was inactive.

With `Cc1ccc(Sc2ccc(NC(=O)CN3CCN(C(=O)c4ccco4)CC3)cc2)cc1C`, the growth inhibition is 84% (active) in test [1] and 92% (active) in test [4]. The inhibition in test [2] is 14%; in test [3], 1%. The outcome in test [5], in test [6], in test [7] and in test [8] was inactive.

As for `CCc1ccc(C2CCN(CCCCNC(=O)c3ccc(NC(=O)c4ccc(Cl)cc4)cc3)CC2)c(OCC(=O)OC)c1`, the growth inhibition is 12% in test [1] and 95% (active) in test [4]. For the same compound, the inhibition in test [2] is 32%; in test [3], 6%. Moreover, the outcome in test [5], in test [6], in test [7] and in test [8] was inactive.

In the case of `COC(=O)CCCCOc1c(OC)cc(Cc2cnc(N)nc2N)cc1OC`, the growth inhibition in test [1] was -2%; in test [4] it was 93% (active). In addition, the inhibition in test [2] and in test [3] was -2% throughout. Further, the result in test [5], in test [6], in test [7] and in test [8] was inactive.

In the case of `O=C(Nc1ccc(Cl)cc1)Nc1cccc(-c2cccc(-c3nc4ccc(F)cc4[nH]3)c2)c1`, the growth inhibition in test [1] is 84% (active); in test [4], 100% (active). In addition, the inhibition in test [2] was 79% (active); in test [3], -2%. The result in test [5], in test [6], in test [7] and in test [8] was inactive.

Take `CC(=O)Nc1nnc(SCc2c(C)cc(C(C)(C)C)cc2C)s1`: the growth inhibition is 91% (active) in test [1] and 98% (active) in test [4]. Moreover, the results for the inhibition in test [2] and in test [3] were 3% and -4%, respectively. Moreover, the outcome in test [5], in test [6], in test [7] and in test [8] was inactive.

For `CCCNCc1ccc(-c2ccc(CN(Cc3ccc4c(c3)OCO4)C(=O)Cc3cccnc3)cc2)nc1`, the growth inhibition in test [1] is 53% (active); in test [4] it was 94% (active). In addition, the inhibition in test [2] was 16%; in test [3] it was 5%. Besides, the result in test [5], in test [6], in test [7] and in test [8] was inactive.

Take `CC1(C)N=C(N)N=C(N)N1c1ccccc1`: the values for the growth inhibition in test [1] and in test [4] were 1% and 98% (active), respectively. Further, the inhibition in test [2] was 16%; in test [3] it was -4%. The outcome in test [5], in test [6], in test [7] and in test [8] was inactive.

Regarding `CC(C)c1ccc(CN(C)CCCCNC(=O)c2ccc(NC(=O)c3ccc(Cl)cc3)cc2)cc1`, the growth inhibition was 0% in test [1] and 92% (active) in test [4]. Moreover, the inhibition is 17% in test [2] and 0% in test [3]. In addition, the result in test [5], in test [6], in test [7] and in test [8] was inactive.

Regarding `C[C@H](NC(=O)c1c(CN2CCC(N3CCCCC3)CC2)c(-c2ccccc2)nc2cc(O)ccc12)C1CCCCC1`, the growth inhibition in test [1] is 72% (active); in test [4], 99% (active). The inhibition in test [2] is 77% (active); in test [3], 0%. In addition, the outcome in test [5], in test [6], in test [7] and in test [8] was inactive.

Take `Cc1cc(-c2ccc(NC(=O)N3CCc4cc(Cl)c(N5CCN(C)CC5)cc43)cc2)ccc1C#N`: the growth inhibition is 83% (active) in test [1] and 101% (active) in test [4]. For the same compound, the inhibition is 100% (active) in test [2] and -2% in test [3]. Also, the result in test [5], in test [6], in test [7] and in test [8] was inactive.

With `O=c1cc(NC[C@H]2CCC[C@@H]2NCc2cc(Br)cc(Br)c2)[nH]c2ccccc12`, the growth inhibition was 45% in test [1] and 101% (active) in test [4]. The figures for the inhibition in test [2] and in test [3] were 21% and 2%, respectively. Also, the result in test [5], in test [6], in test [7] and in test [8] was inactive.

In the case of `Cc1ccc(C(=O)Nc2ccc(F)c(F)c2F)cc1S(=O)(=O)N1CCCCC1`, the growth inhibition was 69% (active) in test [1] and 92% (active) in test [4]. Besides, the inhibition in test [2] was 3%; in test [3], -8%. For the same compound, the outcome in test [5], in test [6], in test [7] and in test [8] was inactive.

As to `CCc1cn(CCCOC)c2ccc(C(=O)N[C@@H](Cc3ccccc3)[C@H](O)CNCc3cccc(C(F)(F)F)c3)cc12`, the growth inhibition in test [1] is 78% (active); in test [4] it was 93% (active). Besides, the values for the inhibition in test [2] and in test [3] were 8% and -4%, respectively. The outcome in test [5], in test [6], in test [7] and in test [8] was inactive.

For the compound `NC1CCN(CCc2ccc(NS(=O)(=O)c3cccc4ccccc34)cc2)CC1`, the figures for the growth inhibition in test [1] and in test [4] were 4% and 94% (active), respectively. For the same compound, the inhibition was 21% in test [2] and 4% in test [3]. For the same compound, the outcome in test [5], in test [6], in test [7] and in test [8] was inactive.

Take `CN1CCN(CCCN(Cc2csc(-c3ccc(CNCc4ccccc4)cc3)n2)S(=O)(=O)c2ccc(F)cc2)CC1`: the growth inhibition in test [1] was 80% (active); in test [4], 101% (active). In addition, the figures for the inhibition in test [2] and in test [3] were 21% and 3%, respectively. In addition, the result in test [5], in test [6], in test [7] and in test [8] was inactive.
